The supplement of paper PMC3334620
In all, about 33,000 sequences were measured (“E-score (-0.5 to 0.5)”: median about -0.0034, highest 2% from about 0.25 on). The sample as a whole holds a higher share of the highest values than the screen did.

molecular target: T1, Yap3 (UniProt P38749); test: PBM E-score (8-mer binding enrichment) (E-score (-0.5 to 0.5)); higher = stronger / more preferred TF binding; details: protein concentration: 100 nM; construct: GST-full length
T1 sequence: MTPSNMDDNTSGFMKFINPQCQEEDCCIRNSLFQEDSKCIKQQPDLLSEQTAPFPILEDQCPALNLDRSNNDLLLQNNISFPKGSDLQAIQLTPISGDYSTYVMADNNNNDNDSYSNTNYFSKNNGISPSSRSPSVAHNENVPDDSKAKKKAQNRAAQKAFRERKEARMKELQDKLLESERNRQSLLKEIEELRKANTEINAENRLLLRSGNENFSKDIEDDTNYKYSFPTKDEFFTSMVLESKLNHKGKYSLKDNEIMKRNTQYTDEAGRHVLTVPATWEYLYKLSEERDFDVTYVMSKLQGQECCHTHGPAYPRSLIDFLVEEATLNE
Summary of the method: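 For each ungapped eight-base word taken together with its reverse complement, the Universal PBM Analysis Suite assigned an E-score. Binding data came from GST-tagged yeast transcription factors, applied at about 100-200 nM, on universal all-10-mer Agilent arrays made double-stranded by primer extension. Fluorescent anti-GST marked bound protein, and scans were normalised with masliner.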

Sequence	PBM E-score
CAACGGAA	0.15
ACCAAATG	0.0905
CATGTAAA	0.0358
TATATTAA	0.315
TAAGTATA	0.275
AACAACAT	0.191
GATCAGAC	-0.0877
GACGAAAA	0.264
AAATGATA	0.275
GTCAAGTA	-0.12
AGACATAA	0.136
CGATATTA	0.358
CGGTTCGA	0.0689
CATACGTA	0.156
ATGAAATA	0.288
GAGGGGCA	-0.299
ATTGGTTG	0.118
TCAACTGA	0.0958
CAAGCTAG	-0.0475
CGCTGCTC	-0.133
GTCAAAGA	-0.0517
ATTAATTG	0.245
ATTACAGG	0.268
CCAAAGAA	0.124
ATACCTAT	0.124

Sequence	PBM E-score
GATCGACA	-0.00076
GGATCCAA	0.138
GTCCGTTA	0.107
CTTTGACC	0.0628
AAGCGCTT	0.321
ATATATGA	0.185
AGTAATCC	0.102
GAAAACGA	0.00196
TGAGACAA	0.0572
CTTTGATC	-0.0556
CCATTACG	0.0884
AATTATCT	0.237
GTATCAGA	-0.0367
AAATTATC	0.251
CCTTCTCG	-0.134
AACCATAC	0.0832
GTGTGAAA	0.133
CATATTAG	0.184
CATGAACC	0.0622
TAATATTA	0.347
GATAGACA	0.0506
AATAGTTG	0.267
CATGACAA	0.143
GGTTAATA	0.0683
AAGTTATA	0.175

Sequence	PBM E-score
TGTTCTAA	0.256
ACGGCAAG	0.1
ACTGGACC	-0.196
GCGGTCGA	0.0757
CCGAGCGC	0.00891
CATTCAAC	-0.065
CCAATTAA	0.0782
AAAGGCAG	-0.0629
GGTCGCGA	0.0906
TTACGGAA	0.266
GTAATATA	0.354
CATCAGAC	-0.133
CTCGCGAC	0.068
CGCGTAAA	0.255
CTGATTTA	0.14
TAATGACA	0.197
TGCGTGAA	0.107
ACGATACC	0.157
CAAGTTGG	0.106
CTTGTCCA	-0.0307
CCCAGCAC	-0.123
GAAAAATA	0.114
AGTCGACA	0.0995
GAACCAAC	0.00249
AAGGGGCA	-0.105

Sequence	PBM E-score
AAAATAGA	0.256
GGATCCAC	-0.0381
CATATATG	0.126
GGTCTAGA	-0.104
ACTTAAGT	0.193
ATATCAAC	0.166
ATAAATAA	0.307
GAAATATA	0.248
AATCCGGC	0.0559
TAGCAACA	0.114
ATACGTAT	0.296
ATATAAGA	0.346
GAAAAACA	0.094
TAACCTTA	-0.0831
TCTGGCCA	-0.0631
GCATCATA	0.193
ATACATAC	0.0937
GTCGCACA	-0.0581
AACTAACA	0.211
AAATATTC	0.162
ACCAAAAC	0.104
AGATAAGG	-0.0911
AAATTCGC	0.129
ACGGAAAA	0.107
GTCCTAAC	-0.0915

Sequence	PBM E-score
CACCCGAA	0.0804
CGTTTATA	0.28
CTCATTAA	0.0548
TTACTAAA	0.401
TAACTAAA	0.165
GCAGCAAA	-0.0366
AAAAGTAG	0.105
ACGCTGAA	-0.00885
GAGTGGAC	-0.0806
GAATATTC	0.194
CAGTAATA	0.307
AATAAAAC	0.315
ACTAATCT	0.00634
ATGAATTG	0.208
CATTACAA	0.28
ATATTATA	0.186
CTTTGTTC	0.0752
CGGCGTAC	-0.15
AAATTGGT	0.244
CAACCGCA	0.00088
ATAAGAAC	0.289
ATCACGTG	0.0436
AGTGCCTC	-0.229
GGATTGGA	0.19
ACGACCTG	-0.18

Sequence	PBM E-score
GCCGAATA	0.115
ATTAATTC	0.3
GAACTCTC	-0.0889
AAATATAA	0.275
TATCAACA	0.123
GTTTCATA	0.0741
ATTGAAAG	0.143
ACCCGCAA	-0.239
CAACAGAA	-0.0742
CCTCGCTC	0.0543
ACTAATTC	0.178
CAACGATA	0.0838
GATGGAGC	-0.108
ACGTGCTC	-0.0391
AGCCCAGA	-0.0938
CCTTATTA	0.33
CCAGGTCC	-0.307
ATGACAAC	0.189
AAGACAAC	0.267
AATAATTG	0.203
ATAACACA	0.273
AGTAATTA	0.307
GGAACAAC	0.157
AGCTCTAT	0.0447
GTTAATTA	0.262

Sequence	PBM E-score
GCGTAAAA	0.231
CAGAGAAA	0.278
CCGATTTA	0.107
GATAAAAC	0.219
ATCATCAT	0.139
ATAAATTC	0.153
CAAGTGTG	0.0428
CTTTATGC	0.109
GGATCAAA	0.111
CTTGAATA	0.113
TACATACA	0.209
CCGCATCA	-0.0944
GGACCGGA	-0.112
AAAGGCAA	0.254
GCTTATTA	0.232
ATAATTAC	0.333
CCCACGTC	-0.122
TATATATA	0.304
AAATTACG	0.172
GGTAATTA	0.221
ACTAATAG	0.244
AGCATTCG	-0.106
CAAATGAC	0.0524
AATTTCAG	0.0354
GATTACAA	0.154

Sequence	PBM E-score
GTGCCGCA	-0.0486
ACCCGGGT	-0.12
GAAGCTAA	-0.136
AAAGTACC	0.176
GTGACTAA	0.262
ATTTTACG	0.309
CCATCTTA	0.00932
ATATCACG	0.181
CCGCCTGC	-0.278
CCAGCCCG	-0.258
CCAAATTA	0.192
GATAAAAA	0.192
GGTACTGA	-0.124
GAGCGTCC	-0.223
ATTTAGTC	0.167
CAAAGATA	0.0838
CATATTAA	0.299
ACGTAGTC	-0.262
GATGAGTA	0.181
AAAAGTTA	0.195
CGGTATAA	0.18
GTATAACA	0.133
CTACTGCC	-0.0886
CCATTTTA	0.222
AACGTAAC	0.201

Sequence	PBM E-score
CAAGAAAC	0.197
ACGGAAAC	-0.079
ATTTAACG	0.204
AATAAATT	0.186
ATGGTATC	0.175
AGCACGTG	0.127
ACATCGAT	0.0921
AATTGGAG	-0.0503
CTGTGACA	0.0329
TATTTCGA	0.293
CCACCCAA	-0.0309
AATAATTA	0.316
AAATTACC	0.235
CTTATTAA	0.339
AGCAACGA	0.117
GGAAATTA	0.332
AGTTTTCC	0.0722
GGTTCTAA	0.218
GGAACAAA	0.311
CTTAATCA	0.166
TATATACA	0.226
CCTTCATC	-0.195
GTGTGATA	0.203
TACGTAAA	0.319
AAACGGGA	0.12

Sequence	PBM E-score
AAGGCCCC	-0.285
AGTGGAAC	-0.0961
CGTTCATA	-0.0126
GCAATTAC	0.102
TGAGTCAA	0.0132
ATGACGTA	0.277
AATACACC	0.272
CGAGTGTA	-0.0629
AAATATTA	0.349
CGACCAAA	0.174
AAAGATCC	-0.0985
ACCAAAAT	0.0693
CACGCTAA	0.0663
GAACGCAC	0.0357
CTGACTAA	0.392
CCAGAAAC	0.0139
AAAATTTG	0.0972
CACGTAAA	-0.0521
AGAGCCCA	-0.112
AATGTAAT	0.253
ATGCGCAA	0.0772
ATAATTAT	0.302
CATATTTA	0.185
AACGGCGG	-0.208
CTTAATAC	0.0534

Sequence	PBM E-score
TCCTCTCA	0.0272
AGATGATA	0.08
GTGCGAGA	0.0126
ACTAATAA	0.303
TCCTAAAA	-0.115
GCATTAAA	0.177
ACCCTTTA	0.101
ATTATGCG	0.297
GATAATTA	0.251
ACGGCAAT	0.285
GAGGCCAC	-0.223
TATTACAA	0.209
ACTTTACT	0.284
ACGCCGCG	-0.0869
CAAATCAA	0.267
AAAAAATA	0.287
AATATTAA	0.346
ACGTAAAA	0.198
AAATTTCC	0.125
CCCAACGA	-0.0115
CTGGTATA	-0.0636
AGCGCGCA	0.24
CGGGGTAC	-0.251
CTATTAAA	0.135
ATAGAGGA	-0.186

Sequence	PBM E-score
GTACCTAA	-0.0819
GAGCTAAC	0.0153
GCCCACAA	-0.141
ATTAGAGC	0.116
CGACAACG	0.0404
CATTTGAC	0.0765
TTATATAA	0.418
TCGGTTAA	0.168
CCTTACTC	0.183
GGGATTGA	-0.173
GGGTAAAC	0.0445
AACTATAA	0.186
GCTAATGA	0.0606
ATTATCTG	0.119
CGAATTTC	0.298
ACCAGGTG	-0.245
AATTTTTA	0.252
GTTACTCA	0.161
ACGGTTGC	-0.0961
GCAACATA	0.0566
ACTACACG	0.0255
AATCAACA	0.304
TAAAAATA	0.26
ATATTCAC	0.254
CCAACATC	-0.011

Sequence	PBM E-score
ACATCTTC	0.0249
AATTGGGT	0.331
ACGCTTAT	-0.04
ATCGGGCG	-0.21
AGGCAGAA	-0.0515
ATATTATG	0.399
GCACACGC	-0.0783
ACTATATG	0.193
TACAACTA	-0.028
TGCGAAAA	0.0554
ATTAATCA	0.287
ACAAGTTA	0.16
AAATATGA	0.224
ACTCTACC	0.0336
AGTTCTAA	-0.0287
ATTACAAG	0.166
AAAAATTT	0.145
AATAGTTA	0.0935
GAAATAAA	0.14
CGCACACG	-0.135
CAAGTATA	-0.0229
GCCTGCCC	-0.297
AATGGAAC	0.12
ATACCTAC	-0.0217
ACGTAATG	0.354

Sequence	PBM E-score
CTAATCTA	0.00845
CCAGTGTC	-0.1
TAATATGA	0.297
CATAGGCA	-0.0267
CCAAGACG	-0.148
AAATGTGC	0.197
CCACTTAA	-0.071
ATTGAAAC	0.155
TAATAGTA	0.142
ACGGAGAT	-0.0531
CGTCCTTC	0.0406
TATATTCA	0.259
AGTAACCC	-0.00628
AGCACACT	0.0288
TAAAATCA	0.142
ATATTCTC	0.295
ATATAGTA	0.264
CGGCTCTA	-0.067
CATAAAAA	0.186
